# TCR act = activates T cell receptor signaling; primary human leukocytes, anti-CD3, IL-2 HTRF, 48 h; Potency, µM (top dose mostly 9.22 µM), inactives show top-dose activation of IL-2 secretion, hits mostly activators; 330,000 tested, under 10 active; AID 504894; further: % of control where 0% means no effect
#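 Primary human leukocytes were stimulated with a-CD3 beads plus compounds for 48 hr without co-stimulation; secreted IL-2 was quantified by HTRF using a-IL-2-K (europium cryptate) and a-IL-2-d2, excited at 320nm with acceptor emission read at 665nm.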
# PI5P4K alpha inh = PI5P4K alpha (human) kinase inhibition | PI5P4Kalpha enzyme, ADP-Glo luminescence, 60 min; hits give low values | max response, % | 1.2% of 330,000 active | AID 652105; active means max response of -50% or lower; inconclusive means between -30% and -50%; inactive means -30% or higher; further: value at the top dose of about 77 µM; on the % scale 0 is the no-effect control and ±100 the full control effect
#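 Quantitative HTS of the MLSMR library against PI5P4Kalpha with substrate. ATP added last at 5 microM final; room temperature, 60 minutes. Remaining ATP depleted, ADP converted and read as luminescence.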
# WRN helicase inh-1 = blocks human WRN helicase; WRN helicase unwinding, fluorescent forked duplex, kinetic; 0.46% of 360,000 active; AID 651768; Potency, µM (top dose mostly 114 µM), for inactives: top-dose activity change, negative = inhibition, actives largely listed as inhibitors; Q14191; further: potency means the concentration at half of the fitted maximal effect; on the % scale 0 is the no-effect control and ±100 the full control effect; nearly all actives have a fitted effect of over 55% in size
#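 WRN at 20 nM final was preincubated with compound for 15 min at room temperature; reaction started with 100 nM forked duplex oligonucleotide carrying fluorophore and quencher plus 2 mM ATP (final). Unwinding followed kinetically by red fluorescence (ex 525/em 598 nm).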
# FEN1 inhibitor = blocks human flap endonuclease 1 | Recombinant FEN1 flap cleavage, fluorescence, 15 min | Potency, µM (top dose mostly 114 µM), inactives show at the top dose activity change, negative = inhibition, hits mostly inhibitors | 0.35% of 390,000 active | AID 588795; further: potency means the concentration at half of the fitted maximal effect; on the % scale 0 is the no-effect control and ±100 the full control effect; nearly all actives have a fitted effect of over 65% in size
# Target sequence (P39748 whole entry, looked up): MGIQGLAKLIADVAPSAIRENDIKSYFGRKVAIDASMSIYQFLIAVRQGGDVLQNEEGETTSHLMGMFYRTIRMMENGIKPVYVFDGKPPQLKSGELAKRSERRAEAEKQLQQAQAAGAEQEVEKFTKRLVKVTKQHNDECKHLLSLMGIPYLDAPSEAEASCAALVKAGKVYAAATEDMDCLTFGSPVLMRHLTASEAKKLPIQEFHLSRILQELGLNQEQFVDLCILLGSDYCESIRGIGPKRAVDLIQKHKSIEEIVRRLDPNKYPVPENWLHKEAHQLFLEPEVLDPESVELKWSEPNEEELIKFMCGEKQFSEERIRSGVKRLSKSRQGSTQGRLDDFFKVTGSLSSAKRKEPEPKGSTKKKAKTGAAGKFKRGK
#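 Recombinant FEN1 (10 nM) was preincubated with pin-transferred compounds for 15 min at room temperature, then flap DNA substrate (50 nM final) was added. Plates were read at 0 and 15 min, and normalized concentration–response data were fitted to a four-parameter Hill equation.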
# PLK1 PBD inh = PLK1 (human) polo-box domain binding inhibition. P53350. Plk1 PBD binding of FITC phosphopeptide, fluorescence polarization. Potency, µM, for the others: max response, negative = inhibition, actives largely listed as inhibitors. 2.8% of 360,000 active; further: potency means the concentration at half of the fitted maximal effect; series mostly up to about 57 µM; on the % scale 0 is the no-effect control and ±100 the full control effect; nearly all actives have a fitted effect of over 65% in size
# VDR inh = blocks the human vitamin D receptor; P11473; VDR-SRC2-3 peptide fluorescence polarization, 2 h; Potency, µM, inactives show max response, negative = inhibition, most hits filed as inhibitors; 0.93% of 400,000 active; further: potency means the concentration at half of the fitted maximal effect; on the % scale 0 is the no-effect control and ±100 the full control effect
# Target sequence (P11473 whole entry, looked up): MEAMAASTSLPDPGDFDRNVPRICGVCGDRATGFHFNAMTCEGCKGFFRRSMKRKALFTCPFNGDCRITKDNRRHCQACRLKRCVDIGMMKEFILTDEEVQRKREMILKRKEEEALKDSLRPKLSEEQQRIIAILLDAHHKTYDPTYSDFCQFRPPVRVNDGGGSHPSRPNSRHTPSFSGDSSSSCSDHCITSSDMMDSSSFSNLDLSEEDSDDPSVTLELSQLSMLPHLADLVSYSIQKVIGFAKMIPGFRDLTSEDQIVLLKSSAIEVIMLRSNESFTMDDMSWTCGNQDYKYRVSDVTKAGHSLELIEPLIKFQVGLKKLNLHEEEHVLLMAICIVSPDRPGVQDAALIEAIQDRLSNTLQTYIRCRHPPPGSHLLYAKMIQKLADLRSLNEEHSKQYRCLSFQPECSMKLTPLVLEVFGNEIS
#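 Fluorescence polarization assay of small-molecule disruption of VDR binding to coregulator peptide SRC2-3. Compounds and controls pin-transferred, then read after 2 h incubation at ambient room temperature.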
# WRN helicase inh-2 = confirmation of human WRN helicase inhibitors | shares compounds with WRN helicase inh-1 | WRN helicase DNA unwinding, fluorescence kinetic | Potency, µM (titrated, usually from 57.1 µM), for the others: top-dose activity, negative = inhibition, actives largely listed as inhibitors | 63% of 610 active | AID 720497; further: potency means the concentration at half of the fitted maximal effect; nearly all actives have a fitted effect of over 65% in size
# TO displacement = DNA binding via thiazole orange displacement; shares compounds with WRN helicase inh-1; Potency, µM (series often up to 57.1 µM), inactives show top-dose activity change, negative = inhibition, actives largely listed as inhibitors; thiazole orange DNA binding displacement, fluorescence; 10% of 610 active;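 further: drop in dye fluorescence marks compound binding to DNA; potency means the concentration at half of the fitted maximal effect; on the % scale 0 is the no-effect control and ±100 the full control effect; nearly all actives have a fitted effect of over 60% in size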
# BLM counter = blocks human BLM helicase in WRN counterscreen. shares compounds with WRN helicase inh-1. Recombinant BLM helicase DNA unwinding, red fluorescence. Potency, µM (titrated, usually from 57.1 µM), for inactives: at the top dose activity change, negative = inhibition, hits mostly inhibitors. 60% of 610 active; further: potency means the concentration at half of the fitted maximal effect; nearly all actives have a fitted effect of over 60% in size
# * hit, by the source's call; i = inactive; ? = inconclusive; nt = no result given; [ ] = dose if it differs, or a comment. This is a sample that favours compounds with a hit; in the whole collection about 3.7% have one here. Unless noted, the call rests on the fitted dose curve; in most records, active means well fitted curve in the direction sought with a large enough effect; inconclusive means small, poorly fitted or top-dose-only effect, or another doubt; inactive means no such curve, though single readings can be large; an effect the other way counts as inactive or inconclusive.
SMILES,TCR act,PI5P4K alpha inh,WRN helicase inh-1,FEN1 inhibitor,PLK1 PBD inh,VDR inh,WRN helicase inh-2,TO displacement,BLM counter
O=C(Nc1ccc(NC(=O)c2cccs2)cc1)c1ccc(Br)o1,-15%,2,?,-4%,-4%,-4%,?,-9%,9.6µM*
O=C(CSc1nnc(-c2cnccn2)n1Cc1ccco1)c1ccc(Cl)cc1,-4%,nt,?,9%,-15%,?,-13%,-17%,-23%
Cc1ccc2c(c1)-c1nc(-c3ccc(Cl)cc3)cc(-c3coc4ccccc4c3=O)c1CO2,nt,nt,nt,8%,nt,-3%,nt,nt,nt
NC(=O)CSc1nnc(-c2ccccc2)c(-c2ccccc2)n1,5%,-3,-2%,4%,-9%,3%,nt,nt,nt
COc1ccc(-c2nnc(C3CCN(S(=O)(=O)c4cccc(Cl)c4)CC3)o2)cc1,nt,nt,nt,-15%,nt,-19%,nt,nt,nt
Cc1ccc(CN2CCN(/N=C/c3ccccc3)CC2)cc1,-1%,6,-3%,1%,1%,0%,nt,nt,nt
O=C1/C(=C/c2ccco2)SC(=S)N1c1cccnc1,-4%,-105*,13µM*,28µM*,17µM*,-18%,22µM*,-22%,8.6µM*
Cc1cc(-n2c(C)cc(C(=O)CSc3[nH]c(=O)cc(C(F)(F)F)c3C#N)c2C)no1,2%,-4,-4%,12%,-27%,-7%,nt,nt,nt
CC/C=C\C/C=C\C/C=C\CCCCCCCCCC(=O)O,nt,nt,nt,nt,nt,-21%,nt,nt,nt
CCn1nc(C(=O)OCC(=O)Nc2ncc(Cl)c(C)c2Cl)c2ccccc2c1=O,-1%[46.1 µM],?,?,-7%,-15%,-17%,-29%,-12%,?
CCn1c2ccccc2c2cc(NC(C)=O)ccc21,2%,3,-11%,-10%,-2%,7%,nt,nt,nt
Nc1c(N)c2ccccc2oc1=O,nt,nt,-16%,6%,3%,11%,nt,nt,nt
N#C/C(=C\c1ccc(-c2ccc(C(=O)O)cc2)o1)C(=O)Nc1ccccc1C(=O)O,nt,nt,nt,?,nt,-9%,?,11µM*,19µM*
C[C@@H]1NC(=O)N[C@@H]1CCCCCC(=O)O,-3%,0,?,2%,0%,-10%,?,-1%,?
Cc1nc2c(-c3ccccc3)c(C)nn2c(C)c1CCC(=O)N1CCN(c2ccccc2)CC1,nt,nt,nt,-4%,nt,-3%,nt,nt,nt
Cc1c(C(=O)N2CCOCC2)c(S(=O)(=O)Nc2ccc(OC(F)(F)F)cc2)c(C)n1C,0%,-1,1%,-2%,-5%,3%,nt,nt,nt
Cn1cnc([N+](=O)[O-])c1S(=O)(=O)c1ccc(Cl)cc1,6%[46.1 µM],-1,?,-9%,?,50µM*,-19%,-5%,-16%
CCCCCNC(=O)C1CCC(Cn2c(=O)c3sccc3n(CC)c2=O)CC1 (stereo unspecified),nt,nt,nt,2%,nt,-7%,nt,nt,nt
CCCOc1cccc(C2c3c(oc4ccc(F)cc4c3=O)C(=O)N2c2nc(C)c(C(C)=O)s2)c1 (stereo unspecified),nt,nt,nt,-12%,nt,15%,nt,nt,nt
CC(CN1CCCCC1)OC(=O)c1ccc2c(c1)OCO2 (stereo unspecified),6%,-4,5%,6%,1%,9%,nt,nt,nt
CCCCn1cc(S(=O)(=O)c2ccc(OC)cc2)c(=O)c2cc(F)c(N3CCOCC3)cc21,nt,nt,nt,4%,nt,9%,nt,nt,nt
CC(C)c1nnc(NC(=O)C2CCN(C(=O)c3ccco3)CC2)s1,10%,-5,3%,13%,?,-20%,nt,nt,nt
COCCn1c(C)cc(O)c(C(c2cccc(F)c2)N2CCN(c3ccccc3)CC2)c1=O (stereo unspecified),nt,nt,nt,-10%,nt,-3%,nt,nt,nt
COc1ccc(Sc2ccc(/C=C3\C(=O)NN(c4ccccc4)C3=O)o2)cc1,1%[46.1 µM],?,?,-18%,6µM*,?,22µM*,-18%,22µM*
O=C(O)c1ccc(-n2cccc2/C=C2\SC(=O)N(Cc3cccc(Cl)c3)C2=O)cc1,nt,nt,nt,nt,nt,nt,19µM*,-18%,14µM*
SMILES,TCR act,PI5P4K alpha inh,WRN helicase inh-1,FEN1 inhibitor,PLK1 PBD inh,VDR inh,WRN helicase inh-2,TO displacement,BLM counter
Cc1cc(OCC(=O)Nc2ccc(N3CCN(C(=O)c4ccco4)CC3)cc2)cc(C)c1Cl,-3%,nt,?,?,-10%,2%,?,-10%,5.4µM*
COc1ccccc1CNC(=O)COC(=O)c1cc(-c2ccco2)nc2ccccc12,-1%,nt,35µM*,50µM*,?,8%,19µM*,?,17µM*
O=C1C=C(c2c(O)ccc3ccccc23)c2ccccc2C1=O,-4%,?,20µM*,?,7.5µM*,?,-19%,?,?
Cc1ccccc1NC(=O)Cn1c(=O)n(CCC(=O)N2CCc3ccccc3C2)c(=O)c2ccccc21,nt,nt,nt,-3%,nt,-5%,nt,nt,nt
N=C1S/C(=C\c2ccc(-c3cccc(Cl)c3)o2)C(=O)N1c1nccs1,-2%[46.1 µM],-63*,45µM*,?,?,-4%,22µM*,17µM*,7.6µM*
CC(=O)Nc1ccc(S(=O)(=O)NC(CC(=O)NCCc2ccccc2)C(C)C)cc1 (stereo unspecified),nt,nt,-8%,11%,-7%,-1%,nt,nt,nt
COC(=O)[C@]12CCCCC=C1N(CCC1=CCCCC1)C(=O)[C@H](CC(=O)NCc1ccc(C)o1)C2,nt,?,-2%,nt,-9%,nt,nt,nt,nt
O=C1NN(c2ccccc2)C(=O)/C1=C\c1coc2ccc(O)cc2c1=O,4%,-68*,?,-8%,?,22µM*,-22%,-11%,?
N#CC1C(=O)c2ccccc2C1c1ccccc1 (stereo unspecified),-2%,-18,13µM*,1%,30µM*,45µM*,-14%,2%,-15%
O=C(O)c1ccccc1-c1ccc(/C=C/c2cc(C(F)(F)F)[nH]c(=O)n2)o1,1%,?,79µM*,-32%,14%,-13%,24µM*,i,-17%
Cc1oc2c(c1C(=O)NCc1ccccc1F)C1=NCCN1C=N2,nt,nt,nt,-7%,nt,9%,nt,nt,nt
Cc1ccc(S(=O)(=O)N(CC(O)Cn2c3ccccc3c3ccccc32)c2cccc(C(N)=O)c2)cc1 (stereo unspecified),nt,nt,nt,-27%,nt,-8%,nt,nt,nt
CC1C=CC(C)C(C(=O)O)C1C(=O)O (stereo unspecified),0%,-1,?,-6%,?,5%,14µM*,38%,4.8µM*

# Screening data (PubChem)
